Assay results published in PubChem BioAssay.
Unmarked numbers belong to inactive results. Activity calls are given as the source filed them.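 The calls were made as follows: active = normalized viability below 100% at a tested concentration; inactive = the rest.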 *1 amine or outer side, *2 acyl side, *3 side chain or, on linkers, in order; H or OH if unused. Where a SMILES comes first, the peptide text is derived from it. Bridges are numbered along the chain shown (N, C = ends). Roman numbers before positions name the chains, in order. [ ]: non-standard residue; d: D form. Hexamethylenediamine = C(CCCN[*:2])CCN[*:1]; Dip = N[C@H](C(=O)O)C(c1ccccc1)c1ccccc1; Chg = N[C@H](C(=O)O)C1CCCCC1; NMeA = CN[C@@H](C)C(=O)O

Assay: drug combination growth inhibition, ovarian cancer – cell-based, oncology-focused library, rucaparib conditional, profiling panel (AID 1508598)
Settings: patient-derived ovarian cancer cells, CellTiter-Glo viability, 144 h, hits give low values
[1] = at 0.000305 µM, OCI-C5x cells, with rucaparib 10 µM, 100% = cells with rucaparib alone
[2] = at 0.000305 µM, OCI-C5x cells, without rucaparib
[3] = at 0.000305 µM, OCI-P5x cells, with rucaparib 20 µM, 100% = cells with rucaparib alone
[4] = at 0.000305 µM, OCI-P5x cells, without rucaparib
[5] = at 0.00122 µM, OCI-C5x cells, with rucaparib 10 µM, 100% = cells with rucaparib alone
[6] = at 0.00122 µM, OCI-C5x cells, without rucaparib
[7] = at 0.00122 µM, OCI-P5x cells, with rucaparib 20 µM, 100% = cells with rucaparib alone
[8] = at 0.00122 µM, OCI-P5x cells, without rucaparib
[9] = at 0.00488 µM, OCI-C5x cells, with rucaparib 10 µM, 100% = cells with rucaparib alone
[10] = at 0.00488 µM, OCI-C5x cells, without rucaparib
[11] = at 0.00488 µM, OCI-P5x cells, with rucaparib 20 µM, 100% = cells with rucaparib alone
[12] = at 0.00488 µM, OCI-P5x cells, without rucaparib
[13] = at 0.0195 µM, OCI-C5x cells, with rucaparib 10 µM, 100% = cells with rucaparib alone
[14] = at 0.0195 µM, OCI-C5x cells, without rucaparib
[15] = at 0.0195 µM, OCI-P5x cells, with rucaparib 20 µM, 100% = cells with rucaparib alone
[16] = at 0.0195 µM, OCI-P5x cells, without rucaparib
[17] = at 0.0781 µM, OCI-C5x cells, with rucaparib 10 µM, 100% = cells with rucaparib alone
[18] = at 0.0781 µM, OCI-C5x cells, without rucaparib
[19] = at 0.0781 µM, OCI-P5x cells, with rucaparib 20 µM, 100% = cells with rucaparib alone
[20] = at 0.0781 µM, OCI-P5x cells, without rucaparib
[21] = at 0.313 µM, OCI-C5x cells, with rucaparib 10 µM, 100% = cells with rucaparib alone
[22] = at 0.313 µM, OCI-C5x cells, without rucaparib
[23] = at 0.313 µM, OCI-P5x cells, with rucaparib 20 µM, 100% = cells with rucaparib alone
[24] = at 0.313 µM, OCI-P5x cells, without rucaparib
[25] = at 1.25 µM, OCI-C5x cells, with rucaparib 10 µM, 100% = cells with rucaparib alone
[26] = at 1.25 µM, OCI-C5x cells, without rucaparib
[27] = at 1.25 µM, OCI-P5x cells, with rucaparib 20 µM, 100% = cells with rucaparib alone
[28] = at 1.25 µM, OCI-P5x cells, without rucaparib
[29] = at 5 µM, OCI-C5x cells, with rucaparib 10 µM, 100% = cells with rucaparib alone
[30] = at 5 µM, OCI-C5x cells, without rucaparib
[31] = at 5 µM, OCI-P5x cells, with rucaparib 20 µM, 100% = cells with rucaparib alone
[32] = at 5 µM, OCI-P5x cells, without rucaparib

In the case of `C[C@]12CC[C@H]3c4ccc(O)cc4CC[C@H]3[C@@H]1CC[C@H]2O`, the viability [1] is reported as 95.7% (active), the viability [2] is reported as 130% and the viability [3] is reported as 103%. For the same molecule, the viability [4] was 110%, the viability [5] was 105% and the viability [6] was 111%. The viability [7] was 101%, the viability [8] was 116% and the viability [9] was 109%. For the same molecule, the viability [10] was 124%, the viability [11] was 104% and the viability [12] was 112%. For the same molecule, the viability [13] was 99.5% (active), the viability [14] was 115% and the viability [15] was 109%. It also gave a viability [16] of 112%, a viability [17] of 100% and a viability [18] of 119%. It also gave a viability [19] of 108%, a viability [20] of 109% and a viability [21] of 108%. It also gave a viability [22] of 118%, a viability [23] of 100% and a viability [24] of 114%. For the same molecule, the viability [25] was 100%, the viability [26] was 124% and the viability [27] was 110%. For the same molecule, the viability [28] was 113%, the viability [29] was 81% (active) and the viability [30] was 94.8% (active). The viability [31] was 107% and the viability [32] was 110%.
In the case of `CO[C@H]1C[C@@H]2CC[C@@H](C)[C@@](O)(O2)C(=O)C(=O)N2CCCC[C@H]2C(=O)O[C@H]([C@@H](C)C[C@@H]2CC[C@@H](OCCO)[C@H](OC)C2)CC(=O)[C@H](C)/C=C(\C)[C@H](O)[C@@H](OC)C(=O)[C@H](C)C[C@H](C)/C=C/C=C/C=C/1C`, the viability [1] is reported as 103%, the viability [2] is reported as 135% and the viability [3] is reported as 91.8% (active). The viability [4] was 83.4% (active), the viability [5] was 106% and the viability [6] was 120%. For the same molecule, the viability [7] was 88% (active), the viability [8] was 74.1% (active) and the viability [9] was 120%. The viability [10] was 115%, the viability [11] was 85% (active) and the viability [12] was 72.9% (active). For the same molecule, the viability [13] was 115%, the viability [14] was 112% and the viability [15] was 79.5% (active). The viability [16] was 72.3% (active), the viability [17] was 111% and the viability [18] was 119%. The viability [19] was 86.3% (active), the viability [20] was 73.1% (active) and the viability [21] was 110%. The viability [22] was 111%, the viability [23] was 88% (active) and the viability [24] was 67.8% (active). The viability [25] was 115%, the viability [26] was 103% and the viability [27] was 73.4% (active). For the same molecule, the viability [28] was 60.4% (active), the viability [29] was 123% and the viability [30] was 120%. The viability [31] was 69.5% (active) and the viability [32] was 59.4% (active).
With `CN[C@@H](C)C(=O)N[C@H](C(=O)N1CCC[C@H]1C(=O)N[C@H](C(=O)NCCCCCCNC(=O)[C@@H](NC(=O)[C@@H]1CCCN1C(=O)[C@@H](NC(=O)[C@H](C)NC)C1CCCCC1)C(c1ccccc1)c1ccccc1)C(c1ccccc1)c1ccccc1)C1CCCCC1` (I: H-[NMeA][Chg]P[Dip] / II: H-[NMeA][Chg]P[Dip]; linker I:C-II:C via Hexamethylenediamine) the viability [1] was 121%, the viability [2] was 115% and the viability [3] was 85.6% (active). For the same molecule, the viability [4] was 93.2% (active), the viability [5] was 119% and the viability [6] was 106%. For the same molecule, the viability [7] was 95.3% (active), the viability [8] was 94.9% (active) and the viability [9] was 129%. For the same molecule, the viability [10] was 111%, the viability [11] was 83.7% (active) and the viability [12] was 94.7% (active). The viability [13] was 115%, the viability [14] was 108% and the viability [15] was 81.4% (active). The viability [16] was 99.5% (active), the viability [17] was 110% and the viability [18] was 112%. The viability [19] was 39.3% (active), the viability [20] was 85.3% (active) and the viability [21] was 114%. For the same molecule, the viability [22] was 116%, the viability [23] was 19.6% (active) and the viability [24] was 54.1% (active). The viability [25] was 96.9% (active), the viability [26] was 105% and the viability [27] was 13.6% (active). For the same molecule, the viability [28] was 21.5% (active), the viability [29] was 89.4% (active) and the viability [30] was 120%. For the same molecule, the viability [31] was 0.911% (active) and the viability [32] was 7.49% (active).
